This is an account of results in the supplement of paper PMC10849652.

Targets with a hit are over-represented here; the source holds about 7,900 in all. About 0.6% of all pairs of compound and target were hits. Values without a mark were called inactive.

Holding throughout (assay): log2 fold change, soluble protein after heating vs DMSO (PISA); higher = thermal stabilisation; K562 cells, 10 uM, 30 min; active = over 0.2 and 3.5 SD of the protein, either way, in both replicates (recomputed)
Compound in assay [1]: Cc1cc(Nc2cc(CN3CCOCC3)c3nc(C)c(Cc4ccc(Cl)cc4F)n3n2)n[nH]1 [gandotinib]
The method, boiled down: (§1)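 Soluble protein was defined as the supernatant after 21,000xg for 90 min. It came from K562 cells at 2×10^6 cells/mL given 10 μM compound for 30 min, heated in aliquots for 3 min across 48°C-58°C, pooled, and extracted in PBS with 0.5% NP-40 at 4°C, and was quantified by TMTpro 16plex LC-MS/MS with equalised channel sums. Thermal stability against control samples, from duplicates, is reported as log2 fold change.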

Compound in assay [2]: Cc1ccc(C(=O)N(CCCN)[C@@H](c2nc3cc(Cl)ccc3c(=O)n2Cc2ccccc2)C(C)C)cc1 [ispinesib]
The method, boiled down:
as §1

Compound in assay [3]: Cc1ccc(NC(=O)c2ccc(CN3CC[C@H](N(C)C)C3)c(C(F)(F)F)c2)cc1Nc1nccc(-c2cncnc2)n1 [bafetinib]
The method, boiled down: as §1

Compound in assay [4]: Cc1cccc(CC(=O)N2CCc3c2ccc(-c2cn(C)c4ncnc(N)c24)c3F)n1
The method, boiled down:
as §1

Compound in assay [5]: Cn1cc(-c2ccc3nnc(C(F)(F)c4ccc5ncccc5c4)n3n2)cn1
The gist of the method: as §1

Compound in assay [6]: CS(=O)(=O)c1ccc(-c2cnc(N)c(C(=O)Nc3ccccc3)n2)cc1
The gist of the method: as §1

Compound in assay [7]: C[C@H](C1=CC=C(C=C1)C(=O)NC2=C3C=CNC3=NC=C2)N
The method, boiled down:
as §1

Compound in assay [8]: Cc1cc(Nc2cc(N3CCN(C)CC3)nc(Sc3ccc(NC(=O)C4CC4)cc3)n2)n[nH]1 [tozasertib]
The method, boiled down: as §1

Compound in assay [9]: Cc1cn(-c2cc(NC(=O)c3ccc(C)c(Nc4nccc(-c5cccnc5)n4)c3)cc(C(F)(F)F)c2)cn1 [nilotinib]
The gist of the method:
as §1

Compound in assay [10]: Cc1nc(Nc2n[nH]c3c2CN(C(=O)N[C@H](CN(C)C)c2ccccc2)C3(C)C)c2sccc2n1
The method, boiled down: as §1

Compound in assay [11]: Cc1ncc(-c2ccnc(Nc3ccc(S(C)(=O)=O)cc3)n2)n1C(C)C
The method, boiled down: as §1

Compound in assay [12]: Cn1cc(-c2ccc3c(c2)CCN3C(=O)Cc2cccc(C(F)(F)F)c2)c2c(N)ncnc21
The method, boiled down: as §1

Compound in assay [13]: Cn1cncc1[C@@](N)(c1ccc(Cl)cc1)c1ccc2c(c1)c(-c1cccc(Cl)c1)cc(=O)n2C [tipifarnib]
The gist of the method:
as §1

Compound in assay [14]: C[C@@H](Oc1cc(-c2cnn(C3CCNCC3)c2)cnc1N)c1c(Cl)ccc(F)c1Cl [crizotinib]
The method, boiled down:
as §1

Compound in assay [15]: C[C@H](Nc1ncnc2nc[nH]c12)c1cc2cccc(Cl)c2c(=O)n1-c1ccccc1 [duvelisib]
The method, boiled down:
as §1

Compound in assay [16]: Cc1cc(SCc2sc(-c3ccc(C(F)(F)F)cc3)nc2C)ccc1OCC(=O)O
The method, boiled down:
as §1

Compound in assay [17]: Cc1ccc(-n2nc(C(C)(C)C)cc2NC(=O)Nc2ccc(OCCN3CCOCC3)c3ccccc23)cc1 [doramapimod]
The gist of the method: as §1

Compound in assay [18]: Cc1nc(Nc2ncc(C(=O)Nc3c(C)cccc3Cl)s2)cc(N2CCN(CCO)CC2)n1 [dasatinib]
The gist of the method: as §1

Compound in assay [19]: FC(F)(F)c1ccc(/C=C/c2nc(COc3ccc(CCCCn4ccnn4)cc3)co2)cc1 [mubritinib]
The method, boiled down:
as §1

Compound in assay [20]: C[C@@H]1COCCN1C2=NC(=NC(=C2)C3(CC3)S(=O)(=O)C)C4=C5C=CNC5=CC=C4
The gist of the method: as §1

Sequence of UniProt O75056 (O75056 whole entry, looked up): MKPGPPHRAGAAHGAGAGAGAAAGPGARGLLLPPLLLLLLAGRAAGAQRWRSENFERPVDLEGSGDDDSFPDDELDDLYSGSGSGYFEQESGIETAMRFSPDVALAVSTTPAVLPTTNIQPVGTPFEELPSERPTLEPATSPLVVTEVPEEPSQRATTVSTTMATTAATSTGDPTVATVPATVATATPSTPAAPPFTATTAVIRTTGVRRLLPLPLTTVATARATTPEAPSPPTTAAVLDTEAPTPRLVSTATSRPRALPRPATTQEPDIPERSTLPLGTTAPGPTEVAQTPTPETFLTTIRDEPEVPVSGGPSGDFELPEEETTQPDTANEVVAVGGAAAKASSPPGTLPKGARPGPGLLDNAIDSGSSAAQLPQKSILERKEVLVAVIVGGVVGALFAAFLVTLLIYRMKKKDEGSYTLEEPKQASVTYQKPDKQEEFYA
Sequence of UniProt P60602 (P60602 whole entry, looked up): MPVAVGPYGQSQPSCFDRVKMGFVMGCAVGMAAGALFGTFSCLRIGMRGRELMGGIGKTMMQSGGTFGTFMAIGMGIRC
Sequence of UniProt Q7L099 (Q7L099 whole entry, looked up): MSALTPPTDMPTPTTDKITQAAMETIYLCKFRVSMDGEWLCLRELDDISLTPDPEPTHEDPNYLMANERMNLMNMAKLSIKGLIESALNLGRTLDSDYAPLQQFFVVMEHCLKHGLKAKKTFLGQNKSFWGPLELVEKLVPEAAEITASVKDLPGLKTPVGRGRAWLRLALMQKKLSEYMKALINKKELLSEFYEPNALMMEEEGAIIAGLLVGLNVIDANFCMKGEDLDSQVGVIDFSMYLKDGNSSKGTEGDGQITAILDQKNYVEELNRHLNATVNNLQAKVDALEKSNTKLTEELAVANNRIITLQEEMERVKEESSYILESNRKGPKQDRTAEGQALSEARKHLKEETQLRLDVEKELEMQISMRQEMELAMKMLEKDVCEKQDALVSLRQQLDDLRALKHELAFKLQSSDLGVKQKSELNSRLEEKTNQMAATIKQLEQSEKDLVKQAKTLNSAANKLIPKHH
Sequence of UniProt Q9BY78 (Q9BY78 whole entry, looked up): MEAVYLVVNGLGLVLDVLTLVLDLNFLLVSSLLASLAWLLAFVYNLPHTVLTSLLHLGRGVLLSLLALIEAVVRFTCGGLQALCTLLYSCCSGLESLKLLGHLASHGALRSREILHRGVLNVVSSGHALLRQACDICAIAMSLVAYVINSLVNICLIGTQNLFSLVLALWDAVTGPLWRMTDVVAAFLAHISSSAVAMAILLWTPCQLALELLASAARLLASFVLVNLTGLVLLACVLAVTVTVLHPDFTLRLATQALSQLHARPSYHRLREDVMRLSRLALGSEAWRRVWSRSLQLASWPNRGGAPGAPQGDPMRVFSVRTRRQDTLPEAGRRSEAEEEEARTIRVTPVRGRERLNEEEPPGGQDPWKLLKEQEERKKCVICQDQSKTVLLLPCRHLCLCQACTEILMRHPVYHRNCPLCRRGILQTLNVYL
Sequence of UniProt O15127 (O15127 whole entry, looked up): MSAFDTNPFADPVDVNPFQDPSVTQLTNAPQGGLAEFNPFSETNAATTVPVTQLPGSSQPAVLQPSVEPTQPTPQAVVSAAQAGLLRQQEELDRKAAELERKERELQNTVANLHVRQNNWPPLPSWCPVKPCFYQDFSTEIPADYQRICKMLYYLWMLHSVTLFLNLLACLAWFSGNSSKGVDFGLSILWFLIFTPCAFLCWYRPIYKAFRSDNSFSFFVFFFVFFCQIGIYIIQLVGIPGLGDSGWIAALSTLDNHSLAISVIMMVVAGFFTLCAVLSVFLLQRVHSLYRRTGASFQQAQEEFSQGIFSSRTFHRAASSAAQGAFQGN
Sequence of UniProt Q96LZ7 (Q96LZ7 whole entry, looked up): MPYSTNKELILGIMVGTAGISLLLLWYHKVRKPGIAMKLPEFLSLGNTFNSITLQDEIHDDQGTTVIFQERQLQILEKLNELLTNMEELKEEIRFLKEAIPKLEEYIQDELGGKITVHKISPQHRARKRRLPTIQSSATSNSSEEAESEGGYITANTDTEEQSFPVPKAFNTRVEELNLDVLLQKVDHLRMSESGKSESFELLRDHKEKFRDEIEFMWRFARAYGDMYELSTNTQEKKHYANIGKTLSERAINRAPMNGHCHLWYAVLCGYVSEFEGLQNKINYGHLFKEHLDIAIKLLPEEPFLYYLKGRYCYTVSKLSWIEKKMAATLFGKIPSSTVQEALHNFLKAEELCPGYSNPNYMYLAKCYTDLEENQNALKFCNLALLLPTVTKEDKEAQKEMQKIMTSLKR
Sequence of UniProt P60903 (P60903 whole entry, looked up): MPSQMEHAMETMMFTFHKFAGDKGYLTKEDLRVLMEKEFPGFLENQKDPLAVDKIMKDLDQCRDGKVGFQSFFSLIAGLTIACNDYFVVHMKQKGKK
Sequence of UniProt Q9H4P4 (Q9H4P4 whole entry, looked up): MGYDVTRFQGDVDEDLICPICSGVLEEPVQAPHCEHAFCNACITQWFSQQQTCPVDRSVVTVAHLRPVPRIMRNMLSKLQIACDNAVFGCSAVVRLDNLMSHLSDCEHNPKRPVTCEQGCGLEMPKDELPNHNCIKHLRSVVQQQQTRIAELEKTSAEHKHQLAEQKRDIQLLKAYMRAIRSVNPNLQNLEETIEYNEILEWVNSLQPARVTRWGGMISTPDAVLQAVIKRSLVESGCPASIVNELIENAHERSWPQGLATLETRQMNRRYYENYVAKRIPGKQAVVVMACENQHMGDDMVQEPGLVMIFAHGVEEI

For RNF26 (UniProt Q9BY78), the log2 fold change in [1] is 0.008; in [2] it was -0.829; in [3], 0.083; in assay [4], 0.111; in assay [5], -0.011.
As to S100A10 (UniProt P60903), the log2 fold change in assay [6] is -0.004; in [7], 0.063; in assay [1], 0.131; in [8], 0.057; in assay [3], -0.026; in assay [4], -0.035. Moreover, the log2 fold change was 0.072 in [9]; -0.057 in [10]; -0.016 in [11]; 0.146 in assay [12]; 0.131 in assay [13].
For the target RUFY3 isoform 3 (UniProt Q7L099), the log2 fold change was 0.017 in assay [6]; 0.007 in [14]; -0.085 in assay [7]; -0.073 in assay [15]; -0.012 in [1]; 0.002 in [8]. The log2 fold change was 0.617 (active) in [16]; -0.057 in assay [17]; -0.048 in assay [2]; -0.018 in assay [4]; -0.16 in [9]; 0.045 in assay [10]. The log2 fold change in assay [18] was -0.271; in assay [11] it was 0.052; in assay [12], 0.024; in assay [5], 0.134; in [13] it was -0.116; in assay [19], 0.043.
On to RNF41 (UniProt Q9H4P4), for which the log2 fold change in assay [3] is -0.09.
Regarding ROMO1 (UniProt P60602), the log2 fold change in [6] was 0.023; in assay [20], 0.121; in assay [7], 0.064; in [15] it was 0.117; in [1], -0.033; in assay [8], -0.003. The log2 fold change is -0.059 in [16]; -0.061 in assay [2]; 0.056 in assay [3]; -0.022 in [4]; -0.001 in [9]; 0.027 in [10]. In addition, the log2 fold change in assay [18] is -0.03; in assay [11], -0.039; in assay [12], 0.066; in assay [5] it was 0.063; in assay [13] it was 0.062; in [19], 0.01.
On to SDC3 (UniProt O75056), for which the log2 fold change in [6] was -0.047; in [20] it was 0.057; in [7], 0.151; in [15], 0.11; in assay [1], -0.193; in assay [8] it was -0.131. Moreover, the log2 fold change is -0.19 in assay [16]; 0.419 in assay [4]; -0.004 in assay [9]; 0.07 in assay [10]; 0.073 in assay [18]; -0.036 in assay [11]. Also, the log2 fold change in assay [12] was -0.019.
For SCAMP2 (UniProt O15127), the log2 fold change in assay [6] was 0.019; in assay [20], -0.213; in [7], -0.544 (active); in [15] it was 0.009; in [1], 0.034; in [8], 0.044. The log2 fold change was -0.065 in [16]; -0.073 in assay [2]; -0.113 in assay [3]; -0.125 in assay [4]; 0.084 in [9]; -0.107 in [10]. The log2 fold change in assay [18] was -0.027; in assay [11], 0.058; in [12] it was 0.11; in [5], 0.062; in assay [13], -0.061; in assay [19], 0.046.
For RPS3 (UniProt E9PJN9), the log2 fold change in assay [15] is 0.102; in [1], -0.017; in [8] it was -0.215; in assay [16] it was 0.148; in assay [2] it was -0.224; in assay [4] it was 0.076. The log2 fold change is -0.207 in [18] and -0.159 in [5].
RMDN2 isoform 2 (UniProt Q96LZ7): the log2 fold change in assay [14] was 0; in [17], 0.145; in assay [2], -0.112; in assay [9] it was -0.556; in assay [10], 0.661; in assay [11] it was -0.115. The log2 fold change was -0.104 in assay [5] and -0.231 in assay [19].
